Out of some 210,000 compounds screened, about 5,900 (2.8%) were called active. Inconclusive results (about 5%) are left out. The call rests on the fitted dose curve; in most records, active means well fitted activation curve with a large enough effect; inconclusive means small, poorly fitted or top-dose-only effect; inactive means no such curve, though single readings can be large or run the other way. The list comes from a sample in which actives are over-represented; it also holds similar structures and randomly drawn compounds.
Experiment: qHTS Assay for Enhancers of SMN2 Splice Variant Expression; further: nearly all actives have a fitted effect of over 55% in size; on activity change, positive = activation: % of control where 0% means no effect
Conditions: HEK293 SMN2-luciferase splicing reporter, luminescence, 30-36 h; series mostly up to 46.1 µM; activity change, positive = activation: at the top concentration
Source text: NIH Chemical Genomics Center [NCGC] NIH Molecular Libraries Probe Production centers Network [MLPCN] MLPCN Grant: R03 MH084179-01 Assay Submitter (PI): Elliot Androphy NCGC Assay Overview: Spinal muscular atrophy (SMA) is caused by insufficient levels of the survival motor neuron protein SMN. The SMN locus on chromosome 5q13 contains two inverted copies of SMN called SMN1 and SMN2 which are 99% identical at the amino acid level. SMN1 is a fully functional protein and SMN2 skips exon 7 90% of the time. Skipping of exon 7 produces non-functional protein product. 10% of the SMN2 protein includes exon 7 and is fully functional. In the SMA disease state, mutations in the SMN1 locus are the cause of the disease state. Because only 10% of SMN2 is of the fully functional form, it is not sufficient to overcome the deficiency produced by the loss of the SMN1 product. A therapy that either increase the amount of SMN2 product made or to increase the inclusion of exon 7 has been proposed for the treatment of SMA. We have designed an assay to identify small molecules that can increase the amount of functional SMN2 product by appending a luciferase reporter gene after the native SMN2 gene, such that inclusion of exon 7 in the expressed product places the luciferase sequence in frame, thus generating functional luciferase enzyme.
NCGC Assay Protocol Summary: This screen utilizes a luciferase reporter gene assay, combining the promoter and splicing based cassettes in tandem with the major portion of the native SMN2 cDNA, and then transfected into HEK293 cells. Compounds that increase luciferase signal presumably enhance expression of the functional SMN2 splice variant. Passaging media contained DMEM w/ glutamax (+phenol red) 10% FCS, 1x pen/strep, 200 ug/ml hygro, 1x sodium pyruvate. Assay media contained DMEM w/ glutamax (-phenol red) 10% FCS, 1x pen strep, 1x pyruvate Sequence, Parameter, Value, Description (1) Cells, […], 2000 cells/well, 1536 TC treated White solid bottom plate (2) Time, 10-12 hours, 37C 5% CO2 (3) Compound, 23 nl, MLSMR Library (4) Control Compound, 23 nL, Sodium butyrate st 4.5mM (final) conc (5) Time, 30-36 hours, 37C 5% CO2 (6) Reagent, 3 ul, One Glo (TM) from Promega (7) Time, 5-15 minutes, Room temp (8) Detector, Viewlux: luminescent read, 60 second integration, high speed 2x binning Keywords: Spinal muscular atrophy, SMA, SMN2, high throughput screening, MLSMR, MLPCN, NIH Roadmap, qHTS and NCGC
Potency means the concentration at half of the fitted maximal effect.

Compound	Potency	activity change, positive = activation
Cc1ccc(S(=O)(=O)N(C)CC(=O)NC2CCCC2)cc1	–	-21.5% (inactive)
CCS(=O)(=O)N1Cc2ccccc2CC1C(=O)Nc1nc2ccc(F)cc2s1 (stereo unspecified)	14.1 µM (active)	–
Cc1ccc(NC(=O)NC(C)c2c(-n3cccc3)sc(C)c2C)c(C)c1 (stereo unspecified)	–	-3.47% (inactive)
Cc1nc(NC(=O)C23CCC(C)(C(=O)O2)C3(C)C)sc1C (stereo unspecified)	–	-0.0451% (inactive)
CCCCCCn1nnc2sc(-c3ccccc3)cc2c1=O	–	-11.4% (inactive)
COCCn1c(CCC(=O)Nc2cc(C)ccc2C)nc2cccnc21	–	7.93% (inactive)
CCc1cc2c(cc(C(=O)OC)n2Cc2nc(-c3ccc(C)cc3)oc2C)s1	–	-9.75% (inactive)
COC(=O)c1ccc(Cc2ccccc2)o1	–	24.2% (inactive)
COc1ccc(CCn2cc3c(c2-c2ccc(Br)cc2)c(=O)n(C)c(=O)n3C)cc1OC	–	-0.506% (inactive)
O=S(=O)(c1ccc(C2CCCCC2)cc1)N1CCN(c2ccc(Cl)c(Cl)c2)CC1	–	-6.14% (inactive)
COc1ccc(CNC(=O)c2cc3c(-c4ccccc4F)nn(C)c3s2)c(OC)c1	–	-4.64% (inactive)
COc1ccc(C(=O)Nc2nncs2)c(OC)c1	11.2 µM (active)	–
CCc1cccc(OC2OC(CO)C(O)C(O)C2NC(C)=O)c1 (stereo unspecified)	–	26.1% (inactive)
Cc1ccn2c(Nc3ccc4c(c3)OCCO4)c(-c3ccc(C)s3)nc2c1	–	17.7% (inactive)
CCOc1cc(/C=C(\C#N)C(=O)Nc2ccccc2C)ccc1OCc1cc(=O)n2nc(CC)sc2n1	–	12.3% (inactive)
c1ccc(CSc2nnc(-c3ccco3)n2Cc2ccccc2)cc1	22.4 µM (active)	–
Cc1ccc(-n2nc3cc(C)c(NC(=O)c4cccnc4)cc3n2)cc1	–	-15.4% (inactive)
COc1ccc(Cn2cc(C(=O)c3ccc(C)cc3)c(=O)c3cc(OC)c(OC)cc32)cc1	–	-5.96% (inactive)
Cn1c(=NC(=O)c2cnccn2)sc2ccccc21	12.6 µM (active)	–
O=C(Nc1ccn(Cc2ccccc2)n1)c1n[nH]c([N+](=O)[O-])c1Cl	3.16 µM (active)	–
COc1cccc(NC(=O)CC2C(=O)NCCN2C(=S)Nc2ccc(F)cc2)c1 (stereo unspecified)	–	-6.38% (inactive)
CCC1=Nc2cc(C(=O)NCC(C)c3ccccc3)ccc2Sc2ccc(C)cc21 (stereo unspecified)	–	-29.9% (inactive)

Compound	Potency	activity change, positive = activation
CCc1ccc2oc(-c3ccc(NC(=O)c4cc5ccccc5o4)cc3)nc2c1	–	6.02% (inactive)
CCOc1ccc2nc(SC(CC)C(=O)Nc3cc(C)on3)sc2c1 (stereo unspecified)	–	18.4% (inactive)
Cc1ccc(NC(=O)NC(=O)CSc2nnc(-c3ccc(OC(F)F)cc3)n2N)c(C)c1	–	-13.8% (inactive)
O=C(COc1ccccc1)N1CCc2ccccc2C1	–	3.79% (inactive)
CCOCCCNC(=O)c1c(NC(=O)Cc2coc3ccc(C)cc23)sc2c1CCC2	–	-4.12% (inactive)
C/C(=N\Nc1ncc(Cl)cc1Cl)c1ccc(S(=O)(=O)NCc2ccco2)cc1	12.6 µM (active)	–
CCCNC(=O)C(CC)n1nc(CC)n2c(cc3oc(C)cc32)c1=O (stereo unspecified)	–	-16.5% (inactive)
COc1ccc(-n2ncc3c(N4CCCc5ccccc54)ncnc32)cc1	–	-16.2% (inactive)
COc1ccc(-c2noc(-c3cccc(OC)c3OC)n2)cc1OC	12.6 µM (active)	–
COc1ccc(C(=O)NCc2cn3ccccc3n2)cc1	–	-14% (inactive)
O=C(CCSc1ccccc1)N1CCN(c2ccccc2F)CC1	11.2 µM (active)	–
COc1ccc(C)cc1N(CC(=O)N1CCC(C)CC1)S(=O)(=O)c1ccc(C)cc1	–	-6.31% (inactive)
Cc1ccc(Cn2c(CCCNC(=O)C3CCCCC3)nc3ccccc32)cc1	–	-19.1% (inactive)
Fc1cc(F)c2nc(Nc3nc4c(F)cccc4s3)sc2c1	–	-20.1% (inactive)
Cc1ccsc1C(=O)N/N=C/c1ccc([N+](=O)[O-])cc1	12.6 µM (active)	–
O=C(C(=O)N1CCc2ccccc2C1)N1CCc2ccccc2C1	–	10.9% (inactive)
CCN1CCc2nc3sc(C(=O)Nc4ccccc4OC(F)(F)F)c(N)c3cc2C1	–	-23.4% (inactive)
Cc1ccc(C)n1-c1nnc(N2CCC(C(=O)NCc3ccc(F)cc3)CC2)s1	–	-5.38% (inactive)
COc1ccc(CNc2nc(-c3ccccc3)nn2C(=O)c2ccccc2OC)cc1	–	10.8% (inactive)
c1ccc(-n2ncc3c(N4CCCC4)ncnc32)cc1	–	22.3% (inactive)
COc1ccccc1N1CCN(C(=O)c2cc(-c3ccc(Cl)c(Cl)c3)on2)CC1	–	7.06% (inactive)
CCOC(=O)c1cc2c(=O)n3ccccc3nc2n(CCCOC)c1=NC(=O)C(C)(C)Oc1ccc(Cl)cc1	–	9.26% (inactive)

Compound	Potency	activity change, positive = activation
Nc1ccc(S(=O)(=O)Nc2nccc(/C=C/c3ccc(Br)s3)n2)cc1	–	17.1% (inactive)
Cc1nn(-c2ccccc2)c2c1C(c1cccc([N+](=O)[O-])c1)N(c1ccccc1)C(=O)N2 (stereo unspecified)	–	24.3% (inactive)
O=C(Cn1cc(C(=O)c2cccs2)c2ccccc21)NCc1cccs1	–	25.6% (inactive)
COc1ccc(C(CC(=O)O)NC(=O)Cc2ccccc2)cc1 (stereo unspecified)	–	20.8% (inactive)
CC(=O)c1sc(N/N=C/c2ccc(C(C)C)cc2)nc1C	17.8 µM (active)	–
Cc1ccccc1Nc1nc(N)nc(CN2CCN(c3ccccn3)CC2)n1	–	-2.5% (inactive)
CC(C)(C)NC(=O)CSc1nc(-c2ccc(F)cc2)cc(C(F)(F)F)n1	–	17.7% (inactive)
CCC(=O)N1CCc2cc(S(=O)(=O)NC(CC(C)C)C(=O)NCCc3cccc(C)c3)ccc21 (stereo unspecified)	–	-12.6% (inactive)
COc1ccc(-c2noc(-c3ccc(C)cc3)n2)cc1	17.8 µM (active)	–
CN(CC(=O)Nc1cccc(C(F)(F)F)c1)S(=O)(=O)c1cccs1	–	0.287% (inactive)
CCCc1cc(=O)n2[nH]c(NCc3ccc(CC)cc3)nc2n1	–	5.2% (inactive)
COc1ccccc1-c1nc(SC)n[nH]1	–	12.2% (inactive)
Cc1ccc(Cl)cc1NC(=O)C(C)n1nnc2sc(-c3ccccc3)cc2c1=O (stereo unspecified)	–	1.18% (inactive)
O=C(c1ccccc1F)N1CCC(c2nc3c(nnn3Cc3cccc(F)c3)c(=O)[nH]2)CC1	–	3.36% (inactive)
COC(=O)C1=C(c2ccccc2)c2ccccc2S(=O)(=O)N1CC(=O)Nc1ccccc1C(F)(F)F	–	8.62% (inactive)
COc1cc(C(=O)N2CCN(C(=O)COc3cccc(C)c3)CC2)cc(OC)c1OC	–	21.2% (inactive)
O=C(NC1CCCC1)c1ccc(Br)s1	–	-8.19% (inactive)
Cn1c(C(=O)N2CCC(C(=O)N3CCN(c4ccccc4)CC3)CC2)cc2sccc21	–	5.79% (inactive)
COc1cc2c(=O)c(S(=O)(=O)c3ccc(C(C)C)cc3)cn(Cc3ccccc3C)c2cc1OC	–	-15.4% (inactive)
COC(=O)c1ccc(CSc2ccccc2C)o1	8.91 µM (active)	–
O=C(Nc1ccc2c(c1)OCCO2)c1cnccn1	12.6 µM (active)	–
O=C(Nc1ccn(Cc2ccccc2)n1)c1cccc(F)c1	2.82 µM (active)	–

— PubChem BioAssay AID1458 (National Center for Advancing Translational Sciences (NCATS), 2008)
